This note sets out measurements from publication PMC7862700, “An all-to-all approach to the identification of sequence-specific readers for epigenetic DNA modifications on cytosine”.

Experiment in all cases: DAPPL (digital affinity profiling via proximity ligation, sequencing); 10 mM Tris-HCl pH 7.5, 50 mM NaCl, 1 mM DTT, 4% glycerol, room temperature, 30 min; GST-TFs on glutathione beads, 16-mer random dsDNA library, 0.1% formaldehyde crosslink after washing; high values mean tight binding
One assay has as its target T1, FEV (Homo sapiens, UniProt Q99581 1-238).
T1 sequence: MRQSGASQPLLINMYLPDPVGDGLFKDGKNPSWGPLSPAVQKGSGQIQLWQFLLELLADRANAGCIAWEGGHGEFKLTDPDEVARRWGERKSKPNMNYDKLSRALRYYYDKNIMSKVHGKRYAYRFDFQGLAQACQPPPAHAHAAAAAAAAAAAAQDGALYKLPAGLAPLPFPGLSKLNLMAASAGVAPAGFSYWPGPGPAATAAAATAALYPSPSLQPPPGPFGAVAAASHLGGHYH
The following applies: protein: recombinant; tags: N-terminal GST; dsDNA, one strand shown. The procedure, abridged: (§1)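 Human transcription factors carrying a GST fusion were produced in yeast, bound to glutathione beads, tagged with DNA barcodes and pooled together with a tag-only sample. Each pool was held with 200 nmole of a random double-stranded 16-mer DNA library in Tris/NaCl/DTT/glycerol buffer for 30 min at room temperature, then washed, crosslinked in 0.1% formaldehyde, proximity-ligated with BsaI/T4 ligase (1 h, 37 °C), PCR-amplified and sequenced on an Illumina NextSeq500. Binding signal is the read frequency of each hexamer for a given factor divided by its frequency in the tag-only sample.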

Another assay addresses ETV5 (Homo sapiens, UniProt P41161 1-510). To be noted: protein: recombinant; tags: N-terminal GST; dsDNA, one strand shown. The procedure, abridged: as §1
In another assay the target is HSF1 (Homo sapiens, UniProt Q00613 1-529). The following applies: protein: recombinant; tags: N-terminal GST; chain copies: 3; dsDNA, one strand shown. The procedure, abridged: as §1
The target of the next assay is T2, SPIC (Homo sapiens, UniProt Q8N5J4 1-248).
T2 sequence: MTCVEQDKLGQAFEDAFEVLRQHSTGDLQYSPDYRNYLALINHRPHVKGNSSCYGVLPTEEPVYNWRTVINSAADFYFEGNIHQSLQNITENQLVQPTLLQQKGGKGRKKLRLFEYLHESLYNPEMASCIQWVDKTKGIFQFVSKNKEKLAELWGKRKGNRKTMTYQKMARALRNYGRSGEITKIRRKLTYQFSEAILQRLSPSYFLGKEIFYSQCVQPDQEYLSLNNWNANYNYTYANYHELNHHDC
To be noted: protein: recombinant; tags: N-terminal GST; dsDNA, one strand shown. The essentials:
as §1

The target in another assay is ELF4 (Homo sapiens, UniProt Q99607 1-663). To be noted: protein: recombinant; tags: N-terminal GST; dsDNA, one strand shown. The essentials:
as §1

Another assay deals with T3, ELK4 (Homo sapiens, UniProt P28324-2 1-405).
T3 sequence: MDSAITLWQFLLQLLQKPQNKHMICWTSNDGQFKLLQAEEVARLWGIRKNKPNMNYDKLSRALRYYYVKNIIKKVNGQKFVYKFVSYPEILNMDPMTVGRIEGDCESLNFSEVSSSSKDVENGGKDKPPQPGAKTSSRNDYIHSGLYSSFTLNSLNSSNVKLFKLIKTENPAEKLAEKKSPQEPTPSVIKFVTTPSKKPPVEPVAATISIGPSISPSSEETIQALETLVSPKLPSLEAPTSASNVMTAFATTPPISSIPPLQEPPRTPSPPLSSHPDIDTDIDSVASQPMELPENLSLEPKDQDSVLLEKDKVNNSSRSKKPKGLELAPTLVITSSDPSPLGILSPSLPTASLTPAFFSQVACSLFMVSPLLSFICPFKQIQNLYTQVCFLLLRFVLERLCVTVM
To be noted: protein: recombinant; tags: N-terminal GST; dsDNA, one strand shown. The essentials:
as §1

The target in another assay is T4, ETV2 (Homo sapiens, UniProt O00321 1-342).
T4 sequence: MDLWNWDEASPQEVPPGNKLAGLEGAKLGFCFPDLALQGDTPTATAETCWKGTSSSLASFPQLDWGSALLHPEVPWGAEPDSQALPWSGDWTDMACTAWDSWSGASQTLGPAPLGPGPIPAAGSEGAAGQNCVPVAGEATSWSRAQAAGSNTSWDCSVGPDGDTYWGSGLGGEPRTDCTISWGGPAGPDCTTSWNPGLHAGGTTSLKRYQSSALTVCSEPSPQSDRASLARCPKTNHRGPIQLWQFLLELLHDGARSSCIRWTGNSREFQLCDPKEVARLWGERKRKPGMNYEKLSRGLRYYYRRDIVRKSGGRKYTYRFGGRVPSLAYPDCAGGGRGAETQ
To be noted: protein: recombinant; tags: N-terminal GST; dsDNA, one strand shown. The procedure, abridged:
as §1

The target of a further assay is T5, ELF3 (Homo sapiens, UniProt P78545 1-371).
T5 sequence: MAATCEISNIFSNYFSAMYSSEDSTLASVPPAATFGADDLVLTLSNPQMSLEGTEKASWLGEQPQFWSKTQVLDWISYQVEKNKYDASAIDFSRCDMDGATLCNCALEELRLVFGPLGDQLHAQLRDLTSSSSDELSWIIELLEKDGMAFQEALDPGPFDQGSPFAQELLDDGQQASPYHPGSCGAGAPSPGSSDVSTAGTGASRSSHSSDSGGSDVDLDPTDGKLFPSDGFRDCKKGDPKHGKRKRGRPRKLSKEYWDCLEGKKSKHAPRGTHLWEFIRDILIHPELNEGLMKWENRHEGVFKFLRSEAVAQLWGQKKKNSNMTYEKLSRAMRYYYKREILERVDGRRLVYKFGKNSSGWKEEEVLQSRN
To be noted: protein: recombinant; tags: N-terminal GST; dsDNA, one strand shown. The essentials: as §1

Another assay concerns the target CRX (Homo sapiens, UniProt O43186 1-299). To be noted: protein: recombinant; tags: N-terminal GST; dsDNA, one strand shown. The essentials:
as §1

Another assay deals with ETV1 (Homo sapiens, UniProt P50549 1-477). To be noted: protein: recombinant; tags: N-terminal GST; dsDNA, one strand shown. The essentials: as §1
A further assay has as its target T6, ERF (Homo sapiens, UniProt P50548 1-548).
T6 sequence: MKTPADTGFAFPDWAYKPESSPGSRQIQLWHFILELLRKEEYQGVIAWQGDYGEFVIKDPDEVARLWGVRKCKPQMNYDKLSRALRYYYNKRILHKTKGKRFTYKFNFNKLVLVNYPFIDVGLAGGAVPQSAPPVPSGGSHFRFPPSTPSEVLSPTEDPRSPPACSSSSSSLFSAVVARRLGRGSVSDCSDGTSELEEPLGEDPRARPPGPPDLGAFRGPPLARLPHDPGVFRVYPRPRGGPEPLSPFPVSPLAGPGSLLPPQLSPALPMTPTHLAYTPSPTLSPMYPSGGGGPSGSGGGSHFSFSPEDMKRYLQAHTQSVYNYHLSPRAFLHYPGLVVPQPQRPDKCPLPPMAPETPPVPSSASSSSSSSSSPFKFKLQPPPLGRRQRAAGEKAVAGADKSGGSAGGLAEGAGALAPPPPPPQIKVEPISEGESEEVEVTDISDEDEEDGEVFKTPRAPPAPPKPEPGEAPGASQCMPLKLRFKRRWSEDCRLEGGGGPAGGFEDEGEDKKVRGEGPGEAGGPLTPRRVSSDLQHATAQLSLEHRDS
To be noted: protein: recombinant; tags: N-terminal GST; dsDNA, one strand shown. The procedure, abridged:
as §1

For another assay, the target named is T7, ETV3L (Homo sapiens, UniProt Q6ZN32 1-361).
T7 sequence: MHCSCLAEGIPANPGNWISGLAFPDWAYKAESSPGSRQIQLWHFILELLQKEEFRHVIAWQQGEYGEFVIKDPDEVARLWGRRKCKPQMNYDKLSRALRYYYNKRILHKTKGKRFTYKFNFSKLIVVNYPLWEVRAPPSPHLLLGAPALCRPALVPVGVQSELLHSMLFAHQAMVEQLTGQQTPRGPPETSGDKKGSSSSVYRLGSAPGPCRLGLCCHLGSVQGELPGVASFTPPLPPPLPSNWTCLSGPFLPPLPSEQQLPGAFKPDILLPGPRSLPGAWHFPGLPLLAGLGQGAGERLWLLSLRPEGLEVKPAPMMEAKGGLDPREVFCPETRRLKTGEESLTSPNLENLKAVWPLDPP
The following applies: protein: recombinant; tags: N-terminal GST; dsDNA, one strand shown. The essentials: as §1

The target in the next assay is T8, ETS2 (Homo sapiens, UniProt P15036 1-469).
T8 sequence: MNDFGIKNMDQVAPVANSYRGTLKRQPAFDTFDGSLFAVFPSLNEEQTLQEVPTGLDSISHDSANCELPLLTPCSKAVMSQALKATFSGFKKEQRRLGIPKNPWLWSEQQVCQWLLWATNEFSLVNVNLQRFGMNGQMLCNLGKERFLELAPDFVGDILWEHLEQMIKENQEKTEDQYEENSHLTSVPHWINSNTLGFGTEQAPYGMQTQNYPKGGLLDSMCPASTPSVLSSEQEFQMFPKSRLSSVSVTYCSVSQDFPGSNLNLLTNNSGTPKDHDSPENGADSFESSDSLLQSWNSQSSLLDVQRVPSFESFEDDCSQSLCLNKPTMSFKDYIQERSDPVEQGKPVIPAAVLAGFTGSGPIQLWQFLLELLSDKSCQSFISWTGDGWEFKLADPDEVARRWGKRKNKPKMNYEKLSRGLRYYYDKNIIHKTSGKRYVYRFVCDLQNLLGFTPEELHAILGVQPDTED
To be noted: protein: recombinant; tags: N-terminal GST; dsDNA, one strand shown. The procedure, abridged: as §1

A further assay has as its target T9, SPDEF (Homo sapiens, UniProt O95238 1-335).
T9 sequence: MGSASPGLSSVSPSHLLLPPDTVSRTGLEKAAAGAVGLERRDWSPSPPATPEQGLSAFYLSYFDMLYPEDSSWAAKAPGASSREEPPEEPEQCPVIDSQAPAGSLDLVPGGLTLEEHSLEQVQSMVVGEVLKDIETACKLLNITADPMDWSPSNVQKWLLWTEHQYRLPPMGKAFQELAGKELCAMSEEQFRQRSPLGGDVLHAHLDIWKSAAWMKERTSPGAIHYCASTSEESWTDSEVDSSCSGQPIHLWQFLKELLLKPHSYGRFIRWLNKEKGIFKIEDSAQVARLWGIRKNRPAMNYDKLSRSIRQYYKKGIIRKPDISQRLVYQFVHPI
The following applies: protein: recombinant; tags: N-terminal GST; dsDNA, one strand shown. The procedure, abridged:
as §1

Another assay addresses T10, ETV7 (Homo sapiens, UniProt Q9Y603 1-341).
T10 sequence: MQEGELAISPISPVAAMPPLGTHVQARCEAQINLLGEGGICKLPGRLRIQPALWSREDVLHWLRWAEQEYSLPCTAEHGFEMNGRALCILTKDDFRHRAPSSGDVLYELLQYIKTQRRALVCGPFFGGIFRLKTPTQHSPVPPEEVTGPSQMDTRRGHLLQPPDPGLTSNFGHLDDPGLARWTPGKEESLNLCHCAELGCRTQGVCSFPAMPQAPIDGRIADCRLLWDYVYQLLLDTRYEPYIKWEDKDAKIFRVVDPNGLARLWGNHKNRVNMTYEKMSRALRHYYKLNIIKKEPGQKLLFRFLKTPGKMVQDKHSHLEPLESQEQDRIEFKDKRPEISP
To be noted: protein: recombinant; tags: N-terminal GST; dsDNA, one strand shown. The procedure, abridged:
as §1

The target of another assay is T11, ELF5 (Homo sapiens, UniProt Q9UKW6-2 1-255).
T11 sequence: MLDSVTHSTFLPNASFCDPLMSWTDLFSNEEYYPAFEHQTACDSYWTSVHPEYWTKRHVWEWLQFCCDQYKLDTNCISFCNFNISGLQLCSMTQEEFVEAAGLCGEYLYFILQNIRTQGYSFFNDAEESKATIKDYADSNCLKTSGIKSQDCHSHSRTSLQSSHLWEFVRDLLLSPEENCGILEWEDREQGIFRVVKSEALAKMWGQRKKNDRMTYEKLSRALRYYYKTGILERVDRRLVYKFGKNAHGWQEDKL
The following applies: protein: recombinant; tags: N-terminal GST; dsDNA, one strand shown. The essentials: as §1

Another assay has as its target T12, ETV3 (Homo sapiens, UniProt P41162-2 1-143).
T12 sequence: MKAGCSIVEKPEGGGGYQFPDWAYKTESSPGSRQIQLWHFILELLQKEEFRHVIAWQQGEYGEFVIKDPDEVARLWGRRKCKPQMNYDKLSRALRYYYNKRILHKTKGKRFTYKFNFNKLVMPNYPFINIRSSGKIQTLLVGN
To be noted: protein: recombinant; tags: N-terminal GST; dsDNA, one strand shown. The essentials:
as §1

Another assay has as its target ETV6 (Homo sapiens, UniProt P41212 1-452). The following applies: protein: recombinant; tags: N-terminal GST; dsDNA, one strand shown. The procedure, abridged: as §1

ETV1, sequence (P50549 whole entry): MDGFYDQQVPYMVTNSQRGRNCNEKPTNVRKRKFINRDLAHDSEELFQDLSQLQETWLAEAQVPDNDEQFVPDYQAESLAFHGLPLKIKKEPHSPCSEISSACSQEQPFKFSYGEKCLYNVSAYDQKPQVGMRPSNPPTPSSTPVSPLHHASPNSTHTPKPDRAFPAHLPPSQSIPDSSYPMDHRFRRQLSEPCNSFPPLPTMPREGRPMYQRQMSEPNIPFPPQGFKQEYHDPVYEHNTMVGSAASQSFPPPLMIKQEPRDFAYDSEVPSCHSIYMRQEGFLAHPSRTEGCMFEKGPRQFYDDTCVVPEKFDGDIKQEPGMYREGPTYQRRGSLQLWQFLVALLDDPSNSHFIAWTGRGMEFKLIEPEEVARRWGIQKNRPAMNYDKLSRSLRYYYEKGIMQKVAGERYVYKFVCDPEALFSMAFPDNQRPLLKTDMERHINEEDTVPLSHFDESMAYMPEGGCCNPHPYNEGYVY
ETV6, sequence (P41212 whole entry): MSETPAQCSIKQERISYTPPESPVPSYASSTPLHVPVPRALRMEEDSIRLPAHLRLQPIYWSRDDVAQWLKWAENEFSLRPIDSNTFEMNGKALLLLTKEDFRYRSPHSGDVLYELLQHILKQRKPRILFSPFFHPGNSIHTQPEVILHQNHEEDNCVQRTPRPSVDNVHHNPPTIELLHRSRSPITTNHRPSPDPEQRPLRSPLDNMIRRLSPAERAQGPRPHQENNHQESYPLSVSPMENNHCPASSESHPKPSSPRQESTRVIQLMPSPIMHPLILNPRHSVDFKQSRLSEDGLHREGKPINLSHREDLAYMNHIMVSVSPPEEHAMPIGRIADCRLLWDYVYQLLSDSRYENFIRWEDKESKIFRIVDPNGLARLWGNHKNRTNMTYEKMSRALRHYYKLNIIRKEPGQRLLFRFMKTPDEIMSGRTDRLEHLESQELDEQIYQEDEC
ETV5, sequence (P41161 whole entry): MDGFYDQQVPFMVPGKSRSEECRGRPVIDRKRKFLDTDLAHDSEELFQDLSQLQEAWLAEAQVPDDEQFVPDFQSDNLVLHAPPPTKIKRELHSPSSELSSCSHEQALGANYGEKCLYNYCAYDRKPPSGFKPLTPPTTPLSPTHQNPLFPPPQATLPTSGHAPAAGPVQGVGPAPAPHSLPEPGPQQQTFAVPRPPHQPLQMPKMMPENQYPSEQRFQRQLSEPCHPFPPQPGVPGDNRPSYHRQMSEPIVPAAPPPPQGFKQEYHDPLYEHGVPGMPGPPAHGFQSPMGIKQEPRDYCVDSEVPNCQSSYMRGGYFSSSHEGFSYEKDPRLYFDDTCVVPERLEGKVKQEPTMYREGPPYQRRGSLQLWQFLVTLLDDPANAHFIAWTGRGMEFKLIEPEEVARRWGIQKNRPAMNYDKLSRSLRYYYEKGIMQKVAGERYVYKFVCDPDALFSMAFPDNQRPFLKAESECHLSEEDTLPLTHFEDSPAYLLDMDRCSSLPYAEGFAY
ELF4, sequence (Q99607 whole entry): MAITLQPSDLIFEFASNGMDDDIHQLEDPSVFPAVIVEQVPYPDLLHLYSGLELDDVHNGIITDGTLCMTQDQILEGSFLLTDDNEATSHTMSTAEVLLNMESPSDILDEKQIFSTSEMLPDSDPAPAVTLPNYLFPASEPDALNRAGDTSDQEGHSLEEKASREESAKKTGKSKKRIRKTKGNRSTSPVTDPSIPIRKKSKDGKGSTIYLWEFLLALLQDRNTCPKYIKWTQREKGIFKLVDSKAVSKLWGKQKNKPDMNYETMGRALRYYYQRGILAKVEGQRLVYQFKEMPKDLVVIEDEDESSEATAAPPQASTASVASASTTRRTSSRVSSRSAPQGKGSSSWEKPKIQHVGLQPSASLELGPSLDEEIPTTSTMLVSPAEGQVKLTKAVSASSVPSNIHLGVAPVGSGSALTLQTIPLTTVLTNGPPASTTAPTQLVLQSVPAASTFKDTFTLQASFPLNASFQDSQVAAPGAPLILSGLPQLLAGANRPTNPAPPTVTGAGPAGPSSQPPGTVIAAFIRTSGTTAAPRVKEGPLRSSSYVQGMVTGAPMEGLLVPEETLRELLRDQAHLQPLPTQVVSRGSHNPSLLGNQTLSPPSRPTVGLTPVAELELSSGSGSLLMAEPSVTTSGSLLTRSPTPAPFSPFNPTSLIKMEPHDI
CRX, sequence (O43186 whole entry): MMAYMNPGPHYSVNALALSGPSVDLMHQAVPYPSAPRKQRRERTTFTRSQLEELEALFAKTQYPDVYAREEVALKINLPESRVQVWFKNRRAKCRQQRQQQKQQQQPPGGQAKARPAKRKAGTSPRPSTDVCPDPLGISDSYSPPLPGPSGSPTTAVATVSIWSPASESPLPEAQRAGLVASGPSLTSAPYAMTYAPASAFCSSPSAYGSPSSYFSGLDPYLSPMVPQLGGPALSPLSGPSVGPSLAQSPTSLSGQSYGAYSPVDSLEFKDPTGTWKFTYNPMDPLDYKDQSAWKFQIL
HSF1, sequence (Q00613 whole entry): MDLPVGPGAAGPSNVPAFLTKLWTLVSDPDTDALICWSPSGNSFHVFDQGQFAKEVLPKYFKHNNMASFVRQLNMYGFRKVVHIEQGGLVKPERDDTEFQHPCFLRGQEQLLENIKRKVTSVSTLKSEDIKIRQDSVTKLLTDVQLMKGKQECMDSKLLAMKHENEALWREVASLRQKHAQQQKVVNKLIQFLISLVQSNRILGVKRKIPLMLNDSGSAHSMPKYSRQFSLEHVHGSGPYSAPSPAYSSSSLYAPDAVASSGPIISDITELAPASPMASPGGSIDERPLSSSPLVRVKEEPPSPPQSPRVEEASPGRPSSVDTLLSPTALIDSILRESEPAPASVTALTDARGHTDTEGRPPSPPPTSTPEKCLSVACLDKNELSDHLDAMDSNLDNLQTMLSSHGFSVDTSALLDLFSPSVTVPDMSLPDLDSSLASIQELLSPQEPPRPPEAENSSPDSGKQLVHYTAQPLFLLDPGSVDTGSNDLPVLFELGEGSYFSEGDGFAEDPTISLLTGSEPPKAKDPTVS

As to ACTATT, the binding signal with FEV was 1.25 fold enrichment (6-mer frequency, TF over GST control); with ETV5 it was 1.22 fold enrichment (6-mer frequency, TF over GST control); with HSF1, 1.33 fold enrichment (6-mer frequency, TF over GST control); with SPIC it was 1.44 fold enrichment (6-mer frequency, TF over GST control); in the assay with ELF4, 1.3 fold enrichment (6-mer frequency, TF over GST control); with ELK4, 1.35 fold enrichment (6-mer frequency, TF over GST control). For the same sequence, the binding signal with ETV2 was 1.31 fold enrichment (6-mer frequency, TF over GST control); in the assay with ELF3, 1.32 fold enrichment (6-mer frequency, TF over GST control); with CRX it was 1.28 fold enrichment (6-mer frequency, TF over GST control); with ETV1, 1.28 fold enrichment (6-mer frequency, TF over GST control); with ERF, 1.22 fold enrichment (6-mer frequency, TF over GST control); with ETV3L, 1.27 fold enrichment (6-mer frequency, TF over GST control). Further, the binding signal in the assay with ETS2 was 1.37 fold enrichment (6-mer frequency, TF over GST control); in the assay with SPDEF, 1.13 fold enrichment (6-mer frequency, TF over GST control); in the assay with ETV7, 1.32 fold enrichment (6-mer frequency, TF over GST control); in the assay with ELF5 it was 1.29 fold enrichment (6-mer frequency, TF over GST control); with ETV3, 1.35 fold enrichment (6-mer frequency, TF over GST control); with ETV6, 1.43 fold enrichment (6-mer frequency, TF over GST control).
